Read-out in test [1]: Tumor necrosis factor receptor 1 (TNFRSF1A), TNFRSF1A (gene 7132)
The test is described as follows: LTEA_HepaRG_TNFRSF1A: Life Technologies and Expression Analysis (LTEA) Assay for Tumor necrosis factor receptor 1 (TNFRSF1A) using HepaRG (AID 2283535). Particulars: mRNA level, 48 h; actives raise or lower the signal. The gist of the method:
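Differentiated HepaRG cells in serum-free induction medium, exposed 48 h in duplicate to 8 half-log concentrations up to 100 uM in 0.5% DMSO. TNFRSF1A mRNA by Fluidigm TaqMan qRT-PCR, normalized to ACTB, GAPDH, POLR2A; bidirectional fit.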

Read-out in test [2]: Thyroid Hormone Responsive (THRSP), THRSP (gene 7069)
The test is described as follows: LTEA_HepaRG_THRSP: Life Technologies and Expression Analysis (LTEA) Assay for Thyroid Hormone Responsive (THRSP) using HepaRG (AID 2283536). Particulars: mRNA level, 48 h; actives raise or lower the signal. The method in brief:
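Differentiated HepaRG cells treated 48 h in serum-free induction medium with 8 half-log concentrations up to 100 uM (0.5% DMSO), duplicates. THRSP mRNA by TaqMan qRT-PCR normalised to ACTB, GAPDH, POLR2A; bidirectional fit versus DMSO.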

Read-out in test [3]: Cellular tumor antigen p53 (Homo sapiens) (UniProt P04637)
The test is described as follows: LTEA_HepaRG_TP53: Life Technologies and Expression Analysis (LTEA) Assay for Tumor Protein P53 (TP53) using HepaRG (AID 2283537). The conditions noted are these: mRNA level, 48 h; actives raise or lower the signal. The gist of the method: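 Read-out is TP53 transcript level by microfluidic qRT-PCR, normalised to three housekeeping genes and fitted bidirectionally against DMSO. Human HepaRG cells received compounds for 48 h, highest concentration 100 uM.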

Read-out in test [4]: UDP glucuronosyltransferase (UGT1A1), UGT1A1 (gene 54658)
Description: LTEA_HepaRG_UGT1A1: Life Technologies and Expression Analysis (LTEA) Assay for UDP glucuronosyltransferase (UGT1A1) using HepaRG (AID 2283538). Particulars: mRNA level, 48 h; actives raise or lower the signal. The gist of the method:
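Human liver HepaRG cultures receive test chemical for 48 h, up to 100 uM in 0.5% DMSO, with phenobarbital induction controls. UGT1A1 mRNA is measured by qRT-PCR and normalized to ACTB, GAPDH and POLR2A.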

Read-out in test [5]: X-box binding protein 1 (XBP1), XBP1 (gene 7494)
Description: LTEA_HepaRG_XBP1: Life Technologies and Expression Analysis (LTEA) Assay for X-box binding protein 1 (XBP1) using HepaRG (AID 2283540). The conditions noted are these: mRNA level, 48 h; actives raise or lower the signal. The method in brief: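 Differentiated human HepaRG cells in serum-free induction medium exposed 48 h in duplicate to eight half-log concentrations up to 100 uM in 0.5% DMSO. XBP1 mRNA measured by Fluidigm TaqMan qRT-PCR, normalized to ACTB, GAPDH, POLR2A; bidirectional fitting against DMSO.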

A short description of test [6]: LTEA_HepaRG_LDH_cytotoxicity: Cytotoxicity Assessment in the Life Technologies and Expression Analysis (LTEA) Assay (AID 2283563; active = hit-call score of the fitted dose curve at least 0.9, where 1 is the maximum;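 for AC50: LDH activity released into spent culture medium as a marker of cell death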). The gist of the method: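 Differentiated HepaRG cells in serum-free induction medium, exposed 48 h in duplicate to 8 half-log concentrations up to 100 uM in 0.5% DMSO. Cytotoxicity from LDH measured in spent medium, fit relative to DMSO.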

A short description of test [7]: TOX21_p53_BLA_p2_viability: Viability Assessment in the Tox21 HCT-116 p53 Agonism Beta-lactamase Assay, Phase 2 (AID 2283591; active = hit-call score of the fitted dose curve at least 0.9, where 1 is the maximum;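 note: compound exposure lasted 16 h at 37 °C; actives lower the ATP signal meaning cytotoxicity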). The gist of the method:
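HCT116 p53-bla cells, 4000/well, dosed after 5 h plating (217-fold dilution of DMSO stocks) and incubated 16 h at 37C. Viability taken as cellular ATP by CellTiter-Glo luminescence after 30 min RT; signal loss marks cytotoxicity.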

The target in test [8] is Cellular tumor antigen p53 (Homo sapiens) (UniProt P04637). Description: TOX21_p53_BLA_p2_ratio: Tox21 HCT-116 p53 Agonism Beta-lactamase Assay, Ratio, Phase 2 (AID 2283592; active = hit-call score of the fitted dose curve at least 0.9, where 1 is the maximum). The gist of the method: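 HCT-116 cells with p53-responsive beta-lactamase reporter, 4000 cells/well, preincubated 5 h, then compound in DMSO (217-fold dilution) for 16 h at 37C. CCF4-AM substrate 2 h at room temperature; 460/530 nm emission ratio fitted upward versus DMSO.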
Cellular tumor antigen p53 (Homo sapiens), sequence (P04637 whole entry, looked up): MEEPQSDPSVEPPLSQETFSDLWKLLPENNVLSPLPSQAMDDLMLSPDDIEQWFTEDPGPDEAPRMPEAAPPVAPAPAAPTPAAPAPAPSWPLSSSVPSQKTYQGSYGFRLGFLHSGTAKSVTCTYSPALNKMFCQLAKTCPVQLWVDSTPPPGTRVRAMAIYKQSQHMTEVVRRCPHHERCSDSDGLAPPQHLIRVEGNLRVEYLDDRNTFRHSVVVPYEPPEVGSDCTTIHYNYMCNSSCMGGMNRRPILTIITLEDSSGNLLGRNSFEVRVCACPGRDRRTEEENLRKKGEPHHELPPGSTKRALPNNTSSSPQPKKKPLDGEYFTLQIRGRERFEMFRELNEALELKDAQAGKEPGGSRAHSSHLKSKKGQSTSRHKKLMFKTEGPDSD

The nature of test [9]: ATG_XTT_Cytotoxicity: Cytotoxicity Assessment in the Attagene TRANS-FACTORIAL HepG2 Assay (AID 2283584; active = hit-call score of the fitted dose curve at least 0.9, where 1 is the maximum). The method in brief: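 HepG2 cells transiently transfected with GAL4-UAS multiple reporter units, dosed 24 h; cytotoxicity read by XTT as loss of signal versus DMSO baseline.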

Among the data in PubChem BioAssay (EPA / NIEHS) are outcome and AC50 values, retold here.

In general, AC50 refers to the concentration giving half of the maximal activity seen.

Several values for one entry are separate records, joined by “and”; a condition that tells them apart may be missing. Equal entries are not always repeated. Results filed as inconclusive are left out. A structure can be active in one record and inactive in another. Activity calls are given as the source filed them. Rule for the calls, unless noted: active = hit-call score of the fitted dose curve at least 0.9, where 1 is the maximum; inactive = score below 0.9.

Regarding `CC1=C(C(=O)Nc2ccccc2)SCCO1`, the compound was called inactive in test [1], in test [3], in [5], in test [6], in [7] and in test [8]. In addition, the AC50 is 17 µM (active) in [2] and 50 µM (active) in test [4].

Turning to `Cc1ccc(-c2c(Cl)nc(C#N)n2S(=O)(=O)N(C)C)cc1`, the AC50 in test [1] is 34.9 µM (active); in test [2], 6.18 µM (active); in test [4], 37.4 µM (active); in test [5] it was 90.6 µM (active); in test [6], 8.94 µM (active); in test [7], 68.9 µM (active). Besides, the AC50 in test [8] is 8.72 µM (active). Besides, in [3], the outcome was inactive.

For `CS/C(C)=N/OC(=O)N(C)SN(C)C(=O)O/N=C(\C)SC`, the result in test [1], in test [2], in [3], in test [5], in test [6] and in [8] was inactive. Also, the AC50 in [4] was 29.1 µM (active).

Take `N#Cc1cc(Br)c(O)c(Br)c1`: the half-maximal activity concentration (AC50) in test [1] was 16.9 µM (active); in [2] it was 22.6 µM (active); in test [3], 10.4 µM (active); in test [4] it was 17 µM (active); in test [5], 10.5 µM (active); in [6] it was 66.8 µM (active). For the same compound, the AC50 in [8] was 40 µM (active) and 56 µM (active). For the same compound, the outcome in test [7] was inactive.

On to `COC(=O)c1ccccc1C(=O)OC`, for which the compound was called inactive in [1], in test [2], in [3], in [4], in test [5] and in test [6]. In addition, the result in test [8] was inactive.

Turning to `CCNc1nc(Cl)nc(NC(C)C)n1`, the call in test [1], in test [2], in test [3], in test [5], in test [6] and in test [9] was inactive. The result in test [8] was inactive. The AC50 in test [4] was 18.1 µM (active).

For `CCON=C(CC)C1=C(O)CC(c2c(C)cc(C)cc2C)CC1=O` (configuration not stated), the compound was called inactive in test [1], in [3], in [5], in test [6], in [7] and in [8]. Moreover, the figures for the AC50 in [2] and in test [4] were 50 µM (active) and 27.9 µM (active), respectively.

As for `Fc1ccc(Oc2ccnc3cc(Cl)cc(Cl)c23)cc1`, the result in [1], in test [3], in [5], in test [6] and in test [7] was inactive. For the same compound, the results for the AC50 in test [2], in test [4] and in test [8] were 76.2 µM (active), 13.3 µM (active) and 79.3 µM (active), respectively.

As to `CCOc1cc(Oc2ccc(C(F)(F)F)cc2Cl)ccc1[N+](=O)[O-]`, the call in [1], in test [5], in test [6], in test [7] and in test [8] was inactive. Moreover, the AC50 in [2] is 21.7 µM (active); in test [3], 14 µM (active); in test [4] it was 5.1 µM (active).

For the compound `COP(N)(=O)SC` (configuration not stated), the call in test [1], in [2], in test [3], in [4], in test [5] and in test [6] was inactive. The outcome in test [7] was inactive.

Regarding `COC(=O)C(C)Oc1ccc(Oc2ccc(Cl)cc2Cl)cc1` (configuration not stated), the outcome in test [1], in [3], in test [5], in test [6], in [7] and in test [8] was inactive. In addition, the AC50 is 40 µM (active) in [2] and 20.7 µM (active) in [4].

Regarding `C=CCC1=C(C)C(OC(=O)C2C(C=C(C)C)C2(C)C)CC1=O` (configuration not stated), the outcome in test [1], in test [2], in test [3], in test [4], in test [5] and in test [6] was inactive. In addition, the result in test [9], in test [7] and in [8] was inactive.

With `CC(Oc1ccc(Cl)cc1Cl)C(=O)O` (configuration not stated), the compound was classed as inactive in test [1], in test [2], in test [3], in [4], in test [5] and in [6]. Moreover, the compound was called inactive in [7] and in [8].

In the case of `OC(c1ccc(Cl)cc1)(c1cncnc1)c1ccccc1Cl` (configuration not stated), the compound was called inactive in test [1], in test [5], in test [9], in test [7] and in [8]. The AC50 was 86.4 µM (active) in test [2]; 70.7 µM (active) in test [3]; 91.1 µM (active) in [4]; 70.1 µM (active) in [6]; 81.5 µM (active) in test [8].
